Screen size: about 48,000 compounds; about 450 (0.94%) were called active. A call without a number means that no potency is given here. Not shown: some 19% with an inconclusive outcome. Calls follow the shape of the dose curve; as a rule, active = well fitted inhibition curve with a large enough effect; inconclusive = small, poorly fitted or top-dose-only effect; inactive = no such curve, though single readings can be large or run the other way. The full list was thinned out, with actives kept by preference.
Potency is read from the fitted curve at half-maximal effect.

The test in a line: Primary qHTS for Identification of Small Molecule Inhibitors of Huntingtin Promoter Activity. Also: nearly all actives have a fitted effect of over 50% in size. The settings on record: HEK293 HTT promoter firefly luciferase reporter (activity 0% = vehicle and -100% = no light), 24 h; series mostly up to 57.5 µM. An excerpt: Assay Provider: Russell L. Margolis M.D.
Department Neurology, Johns Hopkins University School of Medicine, Baltimore, MD
Huntington's Disease (HD) is a neurodegenerative disorder caused by a CAG repeat expansion in exon 1 of huntingtin (HTT). While there are currently no disease-modifying treatments for HD, recent efforts have focused on development of nucleotide-based therapeutics to lower HTT expression. As an alternative to siRNA or oligonucleotide methods, we hypothesized that suppression of HTT expression might be accomplished by small molecules that either (1) directly decrease HTT expression by suppressing HTT promoter activity or (2) indirectly decrease HTT expression by increasing the promoter activity of HTT-AS, the gene antisense to HTT that appears to inhibit expression of HTT.
We developed and employed a high throughput screen for modifiers of HTT and HTT-AS promoter activity using luminescent reporter HEK293 cells; of the 52,041 compounds tested, we identified 898 replicable hits. We used a rigorous stepwise approach to assess compound toxicity and the capacity of the compounds to specifically lower huntingtin protein in 5 different cell lines, including HEK293 cells, HD lymphoblastoid cells, mouse primary neurons, HD iPSCs differentiated into cortical-like neurons, and HD hESCs. We found no compounds which were able to lower huntingtin without lowering cell viability in all assays, though the potential efficacy of a few compounds at non-toxic doses could not be excluded.
SEQUENCE No. (1, 2, 3, etc.); […] (e.g., Cells, Incubation, Reagent, etc.); VALUE and DESCRIPTION.
1; Reagent; 4 uL; 2,500 Hek293 luciferase reporter cells per wells
3; Compound; 23 nL; Control inhibitor / compound library
5; Reagent; 2.5 uL; Firefly Luc reagent; Dual-Glo Luciferase Reporter Assay System (Promega)
6; Time; 10 min; room temperature incubation
7; Detection; Luminescence; FLuc
NOTES (numbers refer to sequence above)
1; High-throughput screening, measuring luminescence from a Hek293 luciferase reporter, was performed in 1,536 well white-walled tissue-culture treated plates. 2,500 cells were plated in 4 µL of Opti-MEM per well using a Multidrop Combi Reagent Dispenser (ThermoFisher).
2; Assay plates were cultured for 24 hours.
3; Control inhibitor (PTC124; final concentration of 50 uM) and compound library (at final concentrations of 460 nM - 57.5 uM) were added to the assay plate using the Kalypsis Pintool Robotic System equipped with 1536 pinheads.
4; Cells were then incubated for 24 hours at 37 degrees C prior to luminescence measurements.
5; In all cases, luminescence was measured using the Dual-Glo Luciferase Reporter Assay System (Promega) following the manufacturer's instructions.
6; Room temperature incubation.
7; Luminescence signal was obtained using the PerkinElmer ViewLux plate reader. Results were normalized to vehicle control (0% activity) and zero RLU (-100% activity).
A general note: qHTS replaces the single test concentration by a dilution series.
For `COc1ccccc1CNC(=O)C(=O)NCC(c1cccs1)S(=O)(=O)c1cccs1` (stereo unspecified), the Potency result was “inactive”. Under `Cc1ccc(NC(=O)C(=O)NCC(c2cccnc2)N2CCOCC2)cc1` (stereo unspecified) stands “inactive”; under `Cc1ccc(Nc2ccc3cc(S(=O)(=O)N4CCCCC4)ccc3n2)cc1F`, “inactive”; under `Cc1ccc(-c2nn(CCC(=O)Nc3ccc(OC(F)(F)F)cc3)c(=O)c3ccccc23)cc1`, “inactive”.

`CC(=O)Nc1cccc(NC(=O)CSc2cn(CC(=O)N3CCCC3)c3ccccc23)c1`: the Potency entry was “inactive”. The same measure for `O=S(=O)(c1ccccc1)c1nc(-c2ccc(Cl)cc2Cl)oc1N1CCCCC1`: “inactive”. Consider `Cc1ccc2c(c1)N(C(=O)Nc1ccc(Br)cc1F)CCO2`, for which the Potency entry was “inactive”. The same measure for `CCCCN(CC)CCCNC(=O)c1nn(C)c2c1CS(=O)(=O)c1ccccc1-2`: “inactive”; for `Cc1cc(C)cc(Nc2ncnc3onc(-c4ccc(F)cc4)c23)c1`: “inactive”. Consider `Cc1cc(O)c(C(c2ccccc2)N2CCN(c3ccccc3F)CC2)c(=O)n1Cc1ccco1` (stereo unspecified), for which the Potency result was “inactive”. The same measure for `CCOc1cccc(CC(=O)N2CCc3c([nH]c4ccccc34)C2c2ccc(F)cc2)c1OCC` (stereo unspecified): “inactive”; for `CCOc1ccc2nc(N3CCC(C(=O)Nc4cc(C)ccc4C)CC3)sc2c1`: “inactive”. Under `CCOc1cccc2sc(N3CCN(C(=O)C4CC4)CC3)nc12` stands “inactive”; under `CCOC(=O)N1CCc2c(sc(NCc3cccc(F)c3)c2C(=O)Nc2ccccc2OCC)C1`, “inactive”.

Take `CCC(=O)Nc1c(C(=O)N2CCN(c3ccc(F)cc3)CC2)oc2ccccc12`: the Potency result is “inactive”. Take `CC(C)NC(=O)C1CCC(Cn2c(=O)c3sccc3n(Cc3ccc(F)cc3)c2=O)CC1` (stereo unspecified): the Potency result was “inactive”. Take `CCCCNC(=O)CSc1nc2cc3c(cc2c(=O)n1CCCCCC(=O)NCc1ccc2c(c1)OCO2)OCO3`: the Potency entry was “inactive”.

On to `CC(=O)N1CCCc2cc(S(=O)(=O)N3CCCC(C(=O)N4CCN(c5cccc(Cl)c5)CC4)C3)ccc21` (stereo unspecified), for which the Potency was 7.08 µM (active). The same measure for `O=C(Cn1cnc2c(oc3ccccc32)c1=O)Nc1ccc(OC(F)(F)F)cc1`: “inactive”; for `Cc1ccc(S(=O)(=O)n2nc(C)c(S(=O)(=O)N3CCCCCC3)c2C)cc1`: “inactive”; for `CCc1ccc(NC(=O)CN2CCSc3ccc(S(=O)(=O)N4CCCC4)cc32)cc1`: 31.6 µM (active). The same measure for `CCc1ccc(NC(=O)CN2C(=O)CCSc3ccc(S(=O)(=O)N4CCCC4)cc32)cc1`: “inactive”; for `COc1ccc(NC(=O)c2ccco2)cc1NC(=O)COc1ccc(C)c(C)c1`: “inactive”.

With `Cc1c(Cl)cccc1NC(=O)c1noc2c1CCCC2`, the Potency entry was “inactive”. Under `CCc1ccc(CN(Cc2ccco2)C(=O)COc2ccc(Cl)c(C)c2)cc1` stands “inactive”.

`CCNC(=O)CC1C(=O)N(c2ccc(F)cc2)C(=O)N1Cc1ccc(C)cc1` (stereo unspecified): the Potency result was “inactive”. Turning to `CN(C(=O)CN1C(=O)CCSc2ccc(S(=O)(=O)N3CCCC3)cc21)c1ccccc1`, the Potency entry was “inactive”. Consider `CCN1CCN(CCCNC(=O)c2cnn(-c3ccc(C)cc3C)c2C2CCN(C(=O)OC(C)(C)C)CC2)CC1`, for which the Potency entry is “inactive”.

With `Cc1ccc(NC(=O)c2cc(S(=O)(=O)NCCC3=CCCCC3)ccc2F)cc1C`, the Potency is 28.2 µM (active).

Take `COc1cc(NS(=O)(=O)c2cccs2)cc(OC)c1`: the Potency result is “inactive”. As for `COc1ccc(OC)c(NC(=O)CSc2nc3ccccc3nc2N2CCCCC2)c1`, the Potency result is “inactive”. Under `Cc1ccc(-n2ncc3c(N4CCC(C(N)=O)CC4)ncnc32)cc1` stands 0.316 µM (active). The same measure for `CCc1nn(CC(=O)NCC(C)c2ccccc2)c(=O)c2cc3occc3n12` (stereo unspecified): “inactive”; for `O=C(NCc1cccnc1)C(=O)NCC(c1cccnc1)N1CCN(c2ccccc2)CC1` (stereo unspecified): “inactive”; for `COc1ccc(OC)c2sc(N3CCN(C(=O)C4COc5ccccc5O4)CC3)nc12` (stereo unspecified): “inactive”. Regarding `COc1cccc(NC(=O)Cn2c(=O)cc(C)c3c(C)nn(-c4cccc(F)c4)c32)c1`, the Potency entry is “inactive”. Turning to `CCc1ccccc1NC(=O)c1ccc2c(c1)CCN2S(C)(=O)=O`, the Potency entry is “inactive”. Turning to `O=C(c1ccc(Cl)cc1)n1nc(-c2cccnc2)nc1NCc1ccc(F)cc1`, the Potency entry is “inactive”.

Consider `CCOC(=O)c1cccc(NS(=O)(=O)c2cc(-c3cnc(C)o3)ccc2OC)c1`, for which the Potency entry was “inactive”. The same measure for `O=C(NCc1ccc(F)cc1)c1ccc2nc(N3CCCCC3)sc2c1`: 8.91 µM (active); for `COc1cccc(-c2n[nH]c3c2C(c2cccc(O)c2)N(C)C3=O)c1` (stereo unspecified): “inactive”; for `CC1CN(C(=O)N2CCC(C(=O)NCc3ccco3)CC2)c2cc(Cl)ccc2O1` (stereo unspecified): “inactive”. As for `COc1ccc(NC(=O)c2ccc3oc(=O)c(S(=O)(=O)c4ccc(F)cc4)cc3c2)c(OC)c1`, the Potency is 11.2 µM (active). Under `CCCCC(=O)OC1=CN(Cc2ccccc2)S(=O)(=O)c2ccccc21` stands “inactive”; under `CCc1cccc(CC)c1NC(=O)Cn1c(=O)c(-c2cc(C)ccc2NC(C)=O)nc2ccccc21`, “inactive”; under `CCOC(=O)c1ccccc1NC(=O)CCc1c(C)nc2c(c1C)c(=O)n(C)c(=O)n2C`, “inactive”. `O=C(NCc1ccccc1)c1ccc2c(c1)nc1n2CCCCC1`: the Potency entry was “inactive”. The same measure for `COc1cc(NS(=O)(=O)c2ccc3c(c2)OCC(C(=O)N2CCCC2)O3)cc(OC)c1` (stereo unspecified): 14.1 µM (active); for `CCOc1ccc(C2CC(=O)c3c([nH]c(C(=O)OCc4ccccc4)c3C)C2)cc1` (stereo unspecified): “inactive”.

Regarding `Cc1ccc(CCNC(=O)Cn2c(-c3cccs3)cc3cc(F)ccc32)cc1`, the Potency result was “inactive”.

On to `CCN(CCCNC(=O)Cn1ncc2c([nH]c3ccccc32)c1=O)c1cccc(C)c1`, for which the Potency entry was “inactive”. The same measure for `COc1ccc(Cn2ccn(Cc3cccc(OC)c3)c(=O)c2=O)cc1`: “inactive”; for `CCOC(=O)C1CCN(C(c2ccc(F)cc2)c2sc3nc(-c4ccco4)nn3c2O)CC1` (stereo unspecified): “inactive”; for `CCc1ccccc1NC(=O)Cn1c(=O)n(CC2CCC(C(=O)NCCc3ccccc3)CC2)c(=O)c2ccccc21` (stereo unspecified): “inactive”. The same measure for `COc1ccc(Br)cc1C1CC(=O)Nc2c1c(C)nn2-c1nc(C)cc(C)n1` (stereo unspecified): “inactive”. With `CCc1ccc2oc(-c3ccc(C)c(NC(=O)/C=C/c4ccco4)c3)nc2c1`, the Potency entry is “inactive”.

In the case of `Cc1ccc2nc(-c3ccc(C)c(NC(=O)Cc4ccccc4)c3)oc2c1`, the Potency was 12.6 µM (active). The same measure for `O=C1NC(=O)C(=Cc2cccc(C(F)(F)F)c2)S1`: “inactive”; for `COC(=O)CSc1ccc2nnc(CCNS(=O)(=O)c3ccc(C)cc3)n2n1`: “inactive”; for `COc1cc(-c2noc(-c3ccc(N4CCCC4)c([N+](=O)[O-])c3)n2)cc(OC)c1OC`: “inactive”. Regarding `COC(=O)c1ccccc1NC(=O)c1cnn(-c2ccc(F)cc2)c1-n1cccc1`, the Potency result is “inactive”.

Consider `Cc1ccccc1CS(=O)(=O)CC1Nc2ccc(C(=O)NCc3ccc(Cl)cc3)cc2NC1=O` (stereo unspecified), for which the Potency result is “inactive”.

For the compound `Cc1ccc(C)n1-c1nnc(N2CCC(C(=O)NCc3ccc(F)cc3)CC2)s1`, the Potency entry was “inactive”.

On to `COc1ccc(CCNC(=O)c2ccc3c(c2)sc2nc(-c4ccc(C)cc4)cn23)cc1OC`, for which the Potency result is “inactive”. Under `CCC(=O)Nc1cccc(-c2nc3cc(C)ccc3o2)c1` stands “inactive”; under `Cc1ccc(CCNC(=O)c2ccc(CS(=O)(=O)Cc3cccc(C)c3)o2)cc1`, “inactive”.

Source of the values: PubChem BioAssay AID1508623 (National Center for Advancing Translational Sciences (NCATS), 2021).
